# In PubChem BioAssay (NCATS):
# Several values for one entry are separate records, joined by “and”; a condition that tells them apart may be missing. Identical values can stand only once. Records with an inconclusive call do not appear. Activity calls are given as the source filed them. Calls follow the shape of the dose curve; as a rule, active = well fitted cell-killing curve with a large enough effect; inconclusive = small, poorly fitted or top-dose-only effect, or effect the other way; inactive = no such curve, though single readings can be large or run the other way.
# Experiment: Viability qHTS for spleen associated tyrosine kinase inhibitor (SYKi) drug resistant MV4-11 cells (AID 1963824); also: nearly all actives have a fitted effect of over 35% in size
# Settings: SYKi-resistant MV4-11 viability, CellTiter-Glo, 72 h; series mostly up to 45 µM; viability, % of control: at the top concentration
# Source text: Department of Medicine, Hematology/Oncology
# University Hospital Frankfurt, Germany.
# Trials have shown promising clinical activity of the selective SYK inhibitor entospletinib in patients with high expressing HOXA9/MEIS1 acute leukemias. As the development of resistance mechanisms is a common problem in the use of targeted drugs, we performed a chemical library screen to identify drug sensitivities in SYK inhibitor resistant AML cells. […] Glucocorticoids are potent immunosuppressants which work in part by inhibiting the transcription of cytokine genes.
# Described herein is a viability screen to look for activity in the SYK inhibitor drug resistant cell line against four NCATS compound libraries (MIPE 5.0, NPC, NPACT, and Kinase) totaling 11372 compounds. Active hits were reacquired for confirmation and further secondary assay testing.
# SEQUENCE No. (e.g., 1, 2, 3, etc.); […] (e.g., Cells, Incubation, Reagent, etc.); VALUE; DESCRIPTION.
# 1; Media; 2uL; white, solid-bottom Corning assay plate.
# 2; Compounds; 23nL; Echo acoustic dispenser.
# 3; Cell; 5uL; 500 cells per well.
# 4: Incubation; 72hr; 37 C, 5% CO2, 95% humidity.
# 5; Reagent; 3uL; CellTiter-Glo reagent (Promega).
# 6; Incubation; 10min; room temperature.
# 7; Detection; Luminescence; ViewLux plate reader (PerkinElmer).
# NOTES (numbers refer to Sequence numbers above
# 1. Quantitative high-throughput screening (qHTS) of small molecule compounds was conducted on drug resistant SYKi MV4-11 cell line.
# 2. Twenty-three nanoliter of small molecule compounds were added to each assay plates using the Echo acoustic dispenser (Beckman Coulter).
# 3. Cells were seeded into the assay plates at a final density of 500 cells in 5uL of media per well using the Multidrop Combi dispenser.
# 4. Plates were covered with stainless steel gasketed lids and incubated for 72 hours at standard cell culture conditions.
# 5. Viability was assessed by adding 3uL of CellTiter-Glo detection reagent (Promega).
# 6. Plates were covered with gasket lids and incubated for 10 minutes at room temperature.
# 7. Luminescence was measured on a ViewLux plate reader (PerkinElmer).
# Potency is read from the fitted curve at half-maximal effect.
SMILES,"viability, % of control",Potency
COc1ccc(S(=O)(=O)N[C@@H](CNc2nc(C)nc(N3CCC(c4ccc5c(n4)NCCC5)CC3)c2C)C(=O)O)cc1,107% (inactive),
C[C@@H]1O[C@@H](O[C@H]2[C@H](OC(=O)[C@]34CCC(C)(C)C[C@H]3C3=CCC5[C@@]6(C)C[C@H](O)[C@H](O[C@@H]7O[C@H](CO)[C@@H](O)[C@H](O)[C@H]7O)[C@](CO)(C(=O)O)C6CC[C@@]5(C)[C@]3(C)C[C@H]4O)OC[C@H](O)[C@@H]2O)[C@H](O)[C@H](O)[C@H]1O[C@@H]1OC[C@@H](O)[C@H](O[C@@H]2OC[C@](O)(CO)[C@H]2O)[C@H]1O (stereo not given in full),,0.776 µM (active)
CC(=O)C=C=C1C(C)(C)CC(O)CC1(C)O[C@@H]1O[C@H](CO[C@H]2OC[C@](O)(CO)[C@H]2O)[C@@H](O)[C@H](O)[C@H]1O (stereo not given in full),45.9% [at 17.3 µM] (inactive),
CNC12CC3C[C@@](C)(C1)C[C@](C)(C3)C2,61.5% (inactive),
C=CC(C)(CC/C=C(\C)C(=O)OC)OC1OC(COC(=O)CC(C)(O)CC(=O)O)C(O)C(O)C1O (stereo not given),89.9% [at 17.3 µM] (inactive),
OCc1ccccc1O,69.1% (inactive),
CC1CCC2C(C)(C)C(O)CCC2(C)C12Cc1c(O)cc3c(c1O2)CN(C(CCC(N)=O)C(=O)O)C3=O (stereo not given),79.1% [at 17.3 µM] (inactive),
NCCS(=O)(=O)O,,inactive
C=CC(=O)Nc1cccc(CN2C(=O)N(c3c(Cl)c(OC)cc(OC)c3Cl)Cc3cnc(NCCCCN(CC)CC)nc32)c1,,3.66 µM (active)
O=C1c2ccccc2-[n+]2ccc3c([nH]c4ccccc43)c21,,0.651 µM (active)
Clc1ccc(Cn2c(Cc3ccccc3)nc3ccccc32)cc1,,16.4 µM (active)
O=C1[C@H](Cc2ccc(O)cc2)N2C(=O)CCN(C(=O)NCc3ccccc3)[C@H]2CN1Cc1cccc2ccccc12,,1.48 µM (active)
C=C1[C@@H]2CC[C@@]3(C)[C@H](c4ccoc4)OC(=O)C[C@]13O[C@H]1CC(=O)C(C)(C)[C@H](C(O)C(=O)OC)[C@]12C (stereo not given in full),67.2% [at 17.3 µM] (inactive),
CC/C=C(\C(=O)N[C@@H]1C(=O)N2C(C(=O)OCOC(=O)C(C)(C)C)=C(COC(N)=O)CS[C@H]12)c1csc(N)n1,70.2% (inactive),
CC1OC2OC(=O)C3(C)CC4C5(CO5)C5=CC(=O)OC(C)(C)C5=CC(=O)C4(C)C(C1=O)C23 (stereo not given),,5.02 µM (active)
CCc1cncnc1N1CCN(Cc2nc3ccc(C(F)(F)F)cc3[nH]2)CC1,,5.9 µM (active)
C=C1[C@H]2[C@H](O[C@@H]3O[C@H](COC(=O)/C=C/c4cc(OC)c(O)c(OC)c4)[C@@H](O)[C@H](O)[C@H]3O)OC=C(C(=O)O)[C@H]2C[C@@H]1O,86.1% [at 17.3 µM] (inactive),
[O-][n+]1cccc(CO)c1,106% (inactive),
CC1(C)CC(=O)C2=C(C1)NC(=S)NC2c1cccc(O)c1 (stereo not given),,0.58 µM (active)
COc1cc2c(cc1OC)[C@@H]1C(=O)c3ccc4c(c3O[C@@H]1CO2)C=CC(C)(C)O4,,146 nM (active) and 166 nM (active)

SMILES,"viability, % of control",Potency
CO[C@H]1C[C@@H]2CC[C@@H](C)[C@@](O)(O2)C(=O)C(=O)N2CCCC[C@@H]2C(=O)O[C@H]([C@@H](C)C[C@@H]2CC[C@H](O)[C@H](OC)C2)CC(=O)[C@H](C)C=C(C)[C@@H](O)[C@@H](OC)C(=O)[C@H](C)C[C@H](C)C=CC=CC=C1C,,10.5 µM (active)
C[N+]1(C)[C@@H]2CC(OC(=O)[C@H](CO)c3ccccc3)C[C@H]1[C@@H]1O[C@@H]12 (stereo not given in full),,inactive
Nc1nc(OC(c2ccc(-c3cccc(F)c3)cc2)C(F)(F)F)cc(-c2ccc(C[C@H](N)C(=O)O)cc2)n1 (stereo not given in full),,18.6 µM (active)
Nc1ccc(S(=O)(=O)NCc2ccccc2)cc1,100% (inactive),
CC1=C[C@H]2[C@@H](CC1=O)[C@H](C)C[C@H](O)[C@H]2C(C)C,58.3% (inactive),
COc1ccc(NS(=O)(=O)c2sc3ccc(Cl)cc3c2C)cc1N1CCNCC1,,14.6 µM (active)
O=C1NC(c2cccc([N+](=O)[O-])c2)=CCN1c1ccccc1O,61.4% [at 17.3 µM] (inactive),
COc1cccc2c1C(=O)c1c(O)c3c(c(O)c1C2=O)C[C@@](O)(C(=O)CO)C[C@@H]3O[C@H]1C[C@H](N)[C@@H](O)[C@H](C)O1,,0.0525 µM (active)
COc1cc(/C=C/c2cc(O)cc(O[C@@H]3O[C@H](CO)[C@@H](O)[C@H](O)[C@H]3O)c2)ccc1O,65.7% [at 17.3 µM] (inactive),
OCCCNc1cc(-c2ccnc(Nc3cccc(Cl)c3)n2)ccn1,,58 nM (active) and 66.1 nM (active)
C[C@H]1CNC(=O)c2cnn3ccc(nc23)N[C@H](C)c2cc(F)ccc2O1,,0.934 µM (active)
Cc1c(OCC(F)(F)F)ccnc1CS(=O)c1nc2ccccc2[nH]1 (stereo not given),,16.6 µM (active)
CN1CCN(c2cc3c(nn2)Oc2ccccc2N3C)CC1,83.2% [at 17.3 µM] (inactive),
CC(CCc1ccccn1)(CCc1ccccn1)C(=O)c1ccccc1,96.6% (inactive),
COc1ccc([C@H]2CNC(=O)C2)cc1OC1CCCC1,96.2% (inactive),
COc1ccc(CNC(=O)Nc2ncc([N+](=O)[O-])s2)cc1,,13 µM (active)
CNc1nc(-c2ccc3c(N)n[nH]c3c2)cc(N2CC(C(=O)NC3CCCCC3)CCC2C)n1 (stereo not given),,4.61 µM (active)
Cc1cccc(C)c1OCC(C)N (stereo not given),88.3% (inactive),
c1ccc2c(-c3cnn4cc(-c5ccc(N6CCNCC6)cc5)cnc34)ccnc2c1,,0.833 µM (active)
COc1ccc(-c2ccc(-c3cn(C(=O)N4CCCCC4c4ccccc4)nn3)cc2)cc1 (stereo not given),,0.517 µM (active)
